# Data taken from PubChem BioAssay AID1751 (National Center for Advancing Translational Sciences (NCATS), 2009).
# Values joined by “and” are separate entries in the source; they are usually repeats but may differ in a detail not shown here. Equal values may be shown once. Results filed as inconclusive are left out. Active and inactive are the calls of the source. The call rests on the fitted dose curve; in most records, active means well fitted activation curve with a large enough effect; inconclusive means small, poorly fitted or top-dose-only effect; inactive means no such curve, though single readings can be large or run the other way.
# Molecular target: Pyruvate kinase PKM (Homo sapiens) (UniProt P14618)
# Assay: Confirmation Concentration-Response Assay for Activators of Human Muscle isoform 2 Pyruvate Kinase
# Conditions: purified hPK-M2, Kinase-Glo ATP luminescence, 1 h; series mostly up to 57.5 µM
# Description: NIH Chemical Genomics Center [NCGC] Matthew G. Vander Heiden, M.D., Ph.D. [Harvard Medical School, 77 Avenue Louis Pasteur, Boston, MA 02115] MLPCN Grant: 1 R03 MH085679-01 NCGC Assay Overview: Human pyruvate kinase muscle 2 (hPK-M2) enzyme was supplied as a highly purified (>95% pure) preparation from Harvard Medical School and assayed for its ability to generate ATP from ADP using phosphoenolpyruvate (PEP) as a substrate. ATP generation was detected in a coupled reaction by luciferase-mediated luminescence, an ATP-dependent process. Pyruvate kinase substrates, PEP and ADP, were present in the assay at Km and approximately 10-fold below Km respectively. The enzyme was assayed at an intermediate level of activity to screen for both inhibitors and activators.
# NCGC Assay Protocol Summary: Three uL of substrate mix (at r.t.) in assay buffer (50 mM Imidazole pH7.2, 50 mM KCl, 7 mM MgCl2, 0.01% Tween 20, 0.05% BSA) was dispensed into white solid bottom 1,536 well microtiter plates so that the final concentrations of substrates in the assay were 0.1 mM ADP and 0.5 mM PEP. 23 nL of compound were delivered by a pin tool and 1 uL of enzyme mix (final concentration of 0.1 nM) in assay buffer (4 degree Celsius) was added. Plates were incubated at room temperature for 1 hour. Two uL of detection mix (Kinase-Glo, Promega; at 4 degree Celsius protected from light) was added and luminescence read by a ViewLux (Perkin Elmer) at 1 second exposure/plate. Data were normalized to the uninhibited (column 3) and AC100 inhibition (no enzyme in column 2). To monitor activation, the first column contained a titration of the activator, NCGC00031955-03 (16-point 1:2 dilutions in duplicate starting at 57 uM) and the first 16 rows of column 4 contained 57 uM of NCGC00031955-03.
# Chain of Pyruvate kinase PKM (Homo sapiens) (P14618 whole entry, looked up, canonical isoform): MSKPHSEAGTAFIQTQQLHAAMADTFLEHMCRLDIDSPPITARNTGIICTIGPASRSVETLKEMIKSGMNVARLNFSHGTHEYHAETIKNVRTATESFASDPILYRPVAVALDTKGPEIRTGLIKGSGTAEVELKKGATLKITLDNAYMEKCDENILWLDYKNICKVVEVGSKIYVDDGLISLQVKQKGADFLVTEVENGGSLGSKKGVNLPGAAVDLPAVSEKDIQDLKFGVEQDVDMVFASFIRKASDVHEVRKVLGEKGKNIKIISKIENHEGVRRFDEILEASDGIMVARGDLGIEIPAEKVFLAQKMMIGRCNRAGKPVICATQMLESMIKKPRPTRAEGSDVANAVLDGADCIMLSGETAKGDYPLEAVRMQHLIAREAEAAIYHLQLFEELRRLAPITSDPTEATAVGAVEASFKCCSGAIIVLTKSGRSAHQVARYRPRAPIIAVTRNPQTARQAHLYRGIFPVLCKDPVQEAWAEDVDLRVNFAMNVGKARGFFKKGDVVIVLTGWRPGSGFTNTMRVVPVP
row,Structure (SMILES),Potency
1,O=S(=O)(NCCNS(=O)(=O)c1c(F)cccc1F)c1ccc2c(c1)OCCO2,20100 nM (active)
2,CC(=O)Nc1cc2c(s1)c1cnn(Cc3ccccc3F)c(=O)c1n2C,17900 nM (active)
3,COc1ccc(Cn2ncc3c4sc(C)cc4n(C)c3c2=O)cc1,20.1 nM (active)
4,Cc1cc2c(s1)c1cnn(Cc3ccc(C(F)(F)F)cc3)c(=O)c1n2C,318 nM (active)
5,CN1CCOc2ccc(S(=O)(=O)N3CCN(S(=O)(=O)c4c(F)cccc4F)CC3)cc21,2010 nM (active)
6,O=S(=O)(NCCCNS(=O)(=O)c1c(F)cccc1F)c1ccc2c(c1)OCCO2,2840 nM (active)
7,Cc1cc2c(s1)c1cnn(Cc3ccc(F)cc3)c(=O)c1n2C,25.3 nM (active)
8,Cn1ccc2cc(S(=O)(=O)N3CCN(S(=O)(=O)c4c(F)cccc4F)CC3)ccc21,318 nM (active)
9,Cc1cc2c(s1)c1cnn(Cc3ccccc3)c(=O)c1n2C,45 nM (active)
10,Cc1cc2c(s1)c1cnn(Cc3ccc(Cl)cc3)c(=O)c1n2C,201 nM (active)
11,O=C1CN(S(=O)(=O)c2c(F)cccc2F)CCN1S(=O)(=O)c1ccc2c(c1)OCCO2,89.7 nM (active)
12,Cc1cc2[nH]c3c(=O)n(Cc4ccccc4F)ncc3c2s1,inactive
13,O=S(=O)(NCCCCCCNS(=O)(=O)c1c(F)cccc1F)c1ccc2c(c1)OCCO2,4010 nM (active)
14,CC(C)c1cc2c(s1)c1cnn(Cc3ccccc3F)c(=O)c1n2C,101 nM (active)
15,CC1(C)CCc2cc(S(=O)(=O)N3CCN(S(=O)(=O)c4c(F)cccc4F)CC3)ccc2O1,71.3 nM (active)
16,O=S(=O)(c1ccc2c(c1)OCCO2)N1CCN(S(=O)(=O)c2ccc3c(c2)OCCO3)CC1,179 nM (active)
17,O=S(=O)(c1cccc(F)c1)N1CCN(S(=O)(=O)c2ccc3c(c2)OCCO3)CC1,284 nM (active)

row,Structure (SMILES),Potency
1,Cc1cc2c(s1)c1cnn(Cc3c(F)cccc3Cl)c(=O)c1n2C,40.1 nM (active)
2,O=S(=O)(c1ccc2c(c1)OCCO2)C1CCN(S(=O)(=O)c2c(F)cccc2F)CC1,713 nM (active)
3,O=S(=O)(NCC1CN(S(=O)(=O)c2c(F)cccc2F)C1)c1ccc2c(c1)OCCO2,2530 nM (active)
4,Cc1cc2c(s1)c1cnn(Cc3ccccc3F)c(=O)c1n2C,40.1 nM (active)
5,CCCc1noc(-c2ccc(-c3ccccc3)cc2)n1,inactive
6,COc1ccc(S(=O)(=O)N2CCN(S(=O)(=O)c3ccc4c(c3)OCCO4)CC2)cc1,80 nM (active)
7,O=S(=O)(c1ccc(F)cc1)N1CCN(S(=O)(=O)c2ccc3c(c2)OCCO3)CC1,56.6 nM (active)
8,Cc1cc(C)nc(SCCc2ccncc2)n1,inactive
9,CCOC(=O)CSc1nc2cc(OC)ccc2cc1C#N,inactive
10,CCCc1cc(F)c(S(=O)(=O)N2CCN(S(=O)(=O)c3ccc4c(c3)OCCO4)CC2)cc1F,800 nM (active)
11,Cc1cc2c(s1)c1cnn(Cc3c(F)cccc3F)c(=O)c1n2C,25.3 nM (active)
12,COc1cc2c(s1)c1cnn(Cc3ccccc3F)c(=O)c1n2C,40.1 nM (active)
13,Cn1c2cc(C#N)sc2c2cnn(Cc3ccccc3F)c(=O)c21,11.3 µM (active) and 22.5 nM (active)
14,Cc1ccc(-c2nnc3ccc(SC(C)C(=O)O)nn23)cc1 (stereo not drawn),inactive
15,Cn1c2cc(C=O)sc2c2cnn(Cc3ccccc3F)c(=O)c21,7.1 nM (active)
16,COc1ccc(S(=O)(=O)N2CCN(S(=O)(=O)c3ccc(OC)cc3)CC2)cc1,142 nM (active)
